For 13 compounds, Potency results are on record in PubChem BioAssay (Tox21).

Assay [1] concerns the target Gonadotropin-releasing hormone receptor (Homo sapiens) (UniProt P30968). The assay is described as follows: Human gonadotropin-releasing hormone receptor (GnRHR) small molecule agonists, calcium flux assay in GnRHR-HEK293 cells (AID 1920063). Note: nearly all actives have a fitted effect of over 35% in size. In outline: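 Tox21-format agonist screen using human GnRHR-expressing HEK293 cells and a fluorescent calcium dye; kinetic 3-min fluorescence reading after compound addition, 15-point concentration series run in triplicate.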
A general note: Calcium flux is commonly read through the fluorescence of an indicator in the cells.

Assay [2] deals with KiSS-1 receptor (Homo sapiens) (UniProt Q969F8). Kind of assay: Human kisspeptin (KISS1R) small molecule agonists, calcium flux assay in KISS1R-HEK293 cells (AID 1920064; active = well fitted activation curve with a large enough effect in the repeat runs). In outline: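 Intracellular calcium mobilization in KISS1R-HEK293 cells was recorded by fluorescence (Ex/Em 480/540) for 3 min following compound addition to cells pre-loaded 1 h with calcium dye.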
A short description of assay [3]: G protein-coupled receptor (GPCR) small molecule agonists, calcium flux assay: HEK293 wild type cell line counter screen (AID 1920065). In outline: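 In this agonist-mode screen, ATP is the positive control and DMSO the vehicle. Cells grow 18 h before a 1 h dye incubation at 37 C; signal is taken at Ex/Em 480/540 over 3 min.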
The target of assay [4] is 5-hydroxytryptamine receptor 2A (Homo sapiens) (UniProt P28223). Kind of assay: 5-hydroxytryptamine receptor 2A (HTR2A) small molecule antagonists, cell-based qHTS assay (AID 1963586). Note: nearly all actives have a fitted effect of over 45% in size. Note: potency is the fitted concentration of half-maximal effect. In outline: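 Antagonist-mode intracellular calcium assay: DOI (4 nM) added after 5 min compound pre-incubation at room temperature to dye-loaded HTR2A-CHO cells. Fluorescence followed for 3 min, sampled every second.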
For orientation: Quantitative high-throughput screening tests each substance at several concentrations.

The target in assay [5] is Muscarinic acetylcholine receptor M1 (Homo sapiens) (UniProt P11229). Kind of assay: Cholinergic receptor muscarinic 1 (CHRM1) small molecule antagonists, cell-based qHTS assay (AID 1963588). Note: nearly all actives have a fitted effect of over 40% in size. In outline:
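CHRM1-CHO calcium-flux assay, antagonist mode. Cells were seeded 18 h, dye-loaded 1 h at 37 C and given compound for 5 min at RT, then acetylcholine was added at 50nM. FDSS fluorescence was read 3 min; 15 concentrations, three runs.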

The target is the same in assay [6]. The assay is described as follows: Cholinergic receptor muscarinic 1 (CHRM1) small molecule agonists, cell-based qHTS assay (AID 1963589). Note: nearly all actives have a fitted effect of over 35% in size. In outline: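 Stable CHRM1-CHO cells (human receptor) were incubated 18 h, dye-loaded for 1 h at 37 C and exposed to test compounds for agonist activity, with calcium-dependent fluorescence followed kinetically.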
Assay [7] can be described thus: cAMP Responsive Elements (CRE) small molecule agonists, cell-based qHTS assay (AID 1963590). In outline: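 FRET-based beta-lactamase readout (LiveBLAzer B/G, 2 h RT) quantified CRE activation in HEK 293T CRE-bla cells after 3 h treatment with DMSO-dissolved compounds.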
Assay [8] is described as follows: cAMP Responsive Elements (CRE) small molecule antagonists, cell-based qHTS assay (AID 1963591; active = well fitted inhibition curve with a large enough effect in the signal ratio in the repeat runs, not every such curve was filed as active; the % refers to the signal ratio). In outline:
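qHTS in CRE-bla HEK 293T cells: compound in DMSO, then 0.25 uM NKH477 (final), 3 h at 37 °C/5% CO2; beta-lactamase FRET read-out after 2 h substrate incubation.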

Assay [9] has as its target Beta-2 adrenergic receptor (Homo sapiens) (UniProt P07550). The assay is described as follows: Adrenergic beta2 receptor (ADRB2) small molecule antagonists, cell-based qHTS assay (AID 1963592). Note: series mostly up to about 92 µM; nearly all actives have a fitted effect of over 50% in size. In outline:
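Cells (CHO, stable ADRB2 overexpression) incubated 18-20hr at 37C; compounds added from DMSO; agonist mix (1nM isoproterenol, 100uM IBMX, 25uM Ro-20-1724) added; 0.5hr RT; d2-cAMP and anti-cAMP-cryptate added; 1hr RT; 665/615 nm read.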

In assay [10] the target is D(2) dopamine receptor (Homo sapiens) (UniProt P14416). The assay is described as follows: Dopamine D2 receptor (DRD2) small molecule agonists, cell-based qHTS assay (AID 1963594). Note: nearly all actives have a fitted effect of over 35% in size. In outline: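 HEK293 cells stably expressing human DRD2, pre-treated with PDE inhibitor Ro20-1724 (0.1 mM final) and compound 10 min at room temperature, then stimulated with NKH477 (200nM […]) for 30 min. cAMP read by HTRF (665/620 nm).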

For assay [11] the target is unchanged. The assay is described as follows: Dopamine D2 receptor (DRD2) small molecule antagonists, cell-based qHTS assay (AID 1963595; active = well fitted inhibition curve with a large enough effect in the signal ratio in the repeat runs, with a control signal flat; the % refers to the signal ratio). In outline:
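Readout: HTRF cAMP, cAMP-d2 competing with cellular cAMP for anti-cAMP cryptate, read after 1 h. Cells: DRD2-HEK293. Conditions: 0.1 mM Ro20-1724, 12 nM quinpirole, 200 nM NKH477, 30 min RT.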

The nature of assay [12]: p53 small molecule agonists, cell-based qHTS assay: qHTS cell viability counter screen (AID 1963581). Note: nearly all actives have a fitted effect of over 45% in size. Note: potency is the fitted concentration of half-maximal effect. In outline: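 Compounds are pinned onto HCT-116 p53RE-bla cells and left 16 h at 37 C. Following the reporter FRET read, ATP is quantified by CellTiter-Glo luminescence after 30 min at room temperature.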
The nature of assay [13]: p53 small molecule agonists, cell-based qHTS assay (AID 1963582; active = well fitted activation curve with a large enough effect in the signal ratio in the repeat runs, not every such curve was filed as active; the % refers to the signal ratio). In outline:
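Agonist activity was scored from beta-lactamase FRET fluorescence in p53RE-bla cells treated 16 h at 37 C with compounds in DMSO, substrate incubation being 2 h at room temperature.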

Assay [14] concerns the target 5-hydroxytryptamine receptor 2A (Homo sapiens) (UniProt P28223). The assay is described as follows: 5-hydroxytryptamine receptor 2A (HTR2A) small molecule agonists, cell-based qHTS assay (AID 1963587). Note: nearly all actives have a fitted effect of over 30% in size. In outline: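 CHO cells stably expressing human HTR2A, plated 18 h, loaded with calcium dye 1 h at 37 C. Agonist mode: compounds added and intracellular calcium fluorescence recorded kinetically for 2 min at 1 sec intervals.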

Assay [15] concerns the target Beta-2 adrenergic receptor (Homo sapiens) (UniProt P07550). The assay is described as follows: Adrenergic beta2 receptor (ADRB2) small molecule agonists, cell-based qHTS assay (AID 1963593).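 Note: CHO cells stably overexpressing human ADRB2.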 In outline:
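CHO cells stably over-expressing ADRB2 were plated overnight at 37C, then dosed with compounds plus a stimulation mix containing 100uM IBMX and 25uM Ro-20-1724 for 0.5hr at room temperature. cAMP was measured by HTRF competition, 1hr.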

Assay [16] in a line: p53 small molecule agonists, cell-based qHTS assay with rat liver microsomes: qHTS cell viability counter screen (AID 1963580). Note: nearly all actives have a fitted effect of over 45% in size. In outline:
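p53RE-bla HCT-116 cells were exposed 16 h at 37 C to compounds with rat liver microsomes (0.5 mg/mL) and NADPH (0.5 mg/mL). Viability was measured in the same wells as ATP content by CellTiter-Glo luminescence.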

Results filed as inconclusive are left out. The source made the active and inactive calls. Unless noted, calls come from the whole dose curve.

Chain of Beta-2 adrenergic receptor (Homo sapiens) (P07550 whole entry, looked up): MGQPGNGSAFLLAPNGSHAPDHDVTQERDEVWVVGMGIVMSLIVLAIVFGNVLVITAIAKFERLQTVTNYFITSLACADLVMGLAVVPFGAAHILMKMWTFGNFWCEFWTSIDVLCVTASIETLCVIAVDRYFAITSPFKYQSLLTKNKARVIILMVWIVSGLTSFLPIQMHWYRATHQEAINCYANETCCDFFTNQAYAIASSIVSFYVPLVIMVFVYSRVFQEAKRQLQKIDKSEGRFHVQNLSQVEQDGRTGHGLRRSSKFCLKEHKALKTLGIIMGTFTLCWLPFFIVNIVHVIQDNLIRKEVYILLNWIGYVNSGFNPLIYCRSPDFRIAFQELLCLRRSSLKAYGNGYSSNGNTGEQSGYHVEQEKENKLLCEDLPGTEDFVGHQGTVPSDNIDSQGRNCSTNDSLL
Chain of D(2) dopamine receptor (Homo sapiens) (P14416 whole entry, looked up): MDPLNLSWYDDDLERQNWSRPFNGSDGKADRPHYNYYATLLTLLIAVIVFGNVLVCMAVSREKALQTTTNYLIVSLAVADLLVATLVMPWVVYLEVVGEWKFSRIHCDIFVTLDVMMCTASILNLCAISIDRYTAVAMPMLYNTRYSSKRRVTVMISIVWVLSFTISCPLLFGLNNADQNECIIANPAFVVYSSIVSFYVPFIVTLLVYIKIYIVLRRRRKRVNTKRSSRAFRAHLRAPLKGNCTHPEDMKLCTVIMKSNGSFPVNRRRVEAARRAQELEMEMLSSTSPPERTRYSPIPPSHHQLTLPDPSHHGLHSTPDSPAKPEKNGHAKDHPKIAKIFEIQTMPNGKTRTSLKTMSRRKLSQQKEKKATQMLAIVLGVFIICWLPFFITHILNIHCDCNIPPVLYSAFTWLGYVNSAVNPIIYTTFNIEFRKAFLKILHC
Chain of KiSS-1 receptor (Homo sapiens) (Q969F8 whole entry, looked up): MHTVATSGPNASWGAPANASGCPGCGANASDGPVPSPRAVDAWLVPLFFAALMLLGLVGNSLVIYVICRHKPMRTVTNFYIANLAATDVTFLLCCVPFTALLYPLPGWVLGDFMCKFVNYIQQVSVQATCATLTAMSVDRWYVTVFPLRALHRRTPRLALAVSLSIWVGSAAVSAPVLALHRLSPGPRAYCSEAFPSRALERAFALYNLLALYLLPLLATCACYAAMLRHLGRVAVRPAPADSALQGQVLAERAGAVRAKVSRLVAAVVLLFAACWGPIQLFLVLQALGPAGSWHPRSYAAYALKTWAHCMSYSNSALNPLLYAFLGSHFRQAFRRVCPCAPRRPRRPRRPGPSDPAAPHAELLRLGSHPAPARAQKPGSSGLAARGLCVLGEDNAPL
Chain of Muscarinic acetylcholine receptor M1 (Homo sapiens) (P11229 whole entry, looked up): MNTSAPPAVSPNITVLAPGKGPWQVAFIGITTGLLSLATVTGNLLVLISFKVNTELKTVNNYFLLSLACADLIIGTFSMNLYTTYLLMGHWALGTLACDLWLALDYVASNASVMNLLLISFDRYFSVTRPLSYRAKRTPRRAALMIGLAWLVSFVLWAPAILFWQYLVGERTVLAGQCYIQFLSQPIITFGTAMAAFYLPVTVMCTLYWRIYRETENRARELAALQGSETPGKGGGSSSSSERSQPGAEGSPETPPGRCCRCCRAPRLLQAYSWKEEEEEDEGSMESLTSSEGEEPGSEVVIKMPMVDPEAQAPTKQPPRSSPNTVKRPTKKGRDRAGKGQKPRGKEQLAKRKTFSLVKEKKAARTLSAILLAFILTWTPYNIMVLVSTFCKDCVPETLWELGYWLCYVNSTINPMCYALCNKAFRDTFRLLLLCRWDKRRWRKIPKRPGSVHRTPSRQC
Chain of 5-hydroxytryptamine receptor 2A (Homo sapiens) (P28223 whole entry, looked up): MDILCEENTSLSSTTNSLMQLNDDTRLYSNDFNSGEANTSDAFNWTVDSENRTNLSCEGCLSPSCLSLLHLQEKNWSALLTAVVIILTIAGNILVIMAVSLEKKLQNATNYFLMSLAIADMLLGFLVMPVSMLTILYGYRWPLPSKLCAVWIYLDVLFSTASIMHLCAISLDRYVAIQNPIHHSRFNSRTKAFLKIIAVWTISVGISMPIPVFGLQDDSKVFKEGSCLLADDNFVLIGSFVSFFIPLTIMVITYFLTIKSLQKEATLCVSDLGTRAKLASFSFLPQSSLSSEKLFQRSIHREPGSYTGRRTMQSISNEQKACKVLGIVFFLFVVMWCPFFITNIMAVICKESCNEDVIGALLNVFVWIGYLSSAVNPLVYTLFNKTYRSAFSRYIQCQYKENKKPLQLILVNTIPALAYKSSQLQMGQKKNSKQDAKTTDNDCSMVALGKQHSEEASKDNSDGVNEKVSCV
Chain of Gonadotropin-releasing hormone receptor (Homo sapiens) (P30968 whole entry, looked up): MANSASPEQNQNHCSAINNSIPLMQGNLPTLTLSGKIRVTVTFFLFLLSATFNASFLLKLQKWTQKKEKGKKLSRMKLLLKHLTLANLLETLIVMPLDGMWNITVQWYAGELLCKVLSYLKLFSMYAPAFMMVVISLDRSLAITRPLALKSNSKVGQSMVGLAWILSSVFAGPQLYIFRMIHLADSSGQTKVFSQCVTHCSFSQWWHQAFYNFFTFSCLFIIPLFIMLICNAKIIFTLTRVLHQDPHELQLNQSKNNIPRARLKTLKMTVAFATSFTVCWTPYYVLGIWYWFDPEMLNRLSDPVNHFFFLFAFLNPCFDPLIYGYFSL

In the case of `Cc1ccccc1`, the Potency entry in assay [1], in [2], in assay [3], in [4], in assay [5] and in [6] was “inactive” throughout. Also, the Potency entry in [7], in assay [8], in assay [9], in assay [10] and in [11] was “inactive” each time.

As for `Cc1cnc(C(=O)NCCc2ccc(S(=O)(=O)NC(=O)NC3CCCCC3)cc2)cn1`, the Potency entry in assay [1], in assay [2], in assay [3], in [12], in assay [13] and in [8] was “inactive” in each case. Also, the Potency result in assay [9] and in [11] was “inactive” each time.

In the case of `COc1ccc(-c2nc3ccc(C4=NNC(=O)CC4C)cc3[nH]2)cc1` (stereo unspecified), the Potency entry in assay [1], in assay [2], in assay [3], in assay [14], in assay [5] and in assay [6] was “inactive” in each case. In addition, the Potency entry in assay [11] is “inactive”. Further, in [4], the Potency is 230 nM (active).

Take `CN(C)C(=N)N=C(N)N`: the Potency entry in assay [1], in [2], in assay [3], in assay [12], in [13] and in assay [7] was “inactive” in each case. In addition, the Potency entry in [8], in assay [9], in assay [15], in assay [10] and in [11] was “inactive” throughout.

On to `CC(=O)Nc1ccc(O)cc1`, for which the Potency entry in [1], in assay [2], in assay [3], in assay [7], in assay [8] and in assay [9] was “inactive” in each case. Further, the Potency entry in assay [10] and in assay [11] was “inactive” in each case.

In the case of `Nc1nc2ccc([N+](=O)[O-])cc2s1`, the Potency entry in assay [1], in assay [2], in [3], in assay [12], in assay [14] and in [6] was “inactive” in each case. The Potency entry in assay [9] is “inactive”. Moreover, the Potency in assay [4] was 3750 nM (active).

As for `CN1[C@@H]2CC[C@H]1CC(OC(=O)C(CO)c1ccccc1)C2` (stereo partly specified), the Potency result in assay [1], in assay [2], in assay [3], in [7], in assay [8] and in [9] was “inactive” throughout. Also, the Potency result in [10] and in [11] was “inactive” throughout.

Regarding `CC(C)(C(=O)O)c1ccc(C(O)CCCN2CCC(C(O)(c3ccccc3)c3ccccc3)CC2)cc1` (stereo unspecified), the Potency entry in [1], in assay [2], in [3], in assay [12], in assay [13] and in assay [7] was “inactive” throughout. For the same compound, the Potency result in assay [8], in assay [9], in assay [10] and in assay [11] was “inactive” in each case.

Take `Nc1cccc2c(N)cccc12`: the Potency result in [1], in assay [2], in assay [16], in assay [14], in assay [5] and in [6] was “inactive” each time. The Potency result in [7] was “inactive”. Also, the Potency in assay [12] was 646 nM (active).

As for `CC(C)(C)NC(=O)[C@@H]1C[C@@H]2CCCC[C@@H]2CN1C[C@@H](O)[C@H](Cc1ccccc1)NC(=O)[C@H](CC(N)=O)NC(=O)c1ccc2ccccc2n1`, the Potency result in [1], in assay [2], in assay [3], in assay [9] and in assay [11] was “inactive” in each case.

Regarding `CC1CCCC1`, the Potency result in assay [1], in [2], in [3], in [14], in assay [5] and in assay [6] was “inactive” in each case. The Potency result in assay [8], in [9], in assay [10] and in assay [11] was “inactive” each time.

As to `OCC(O)CO`, the Potency entry in assay [1], in assay [2], in assay [3], in [4], in assay [14] and in assay [5] was “inactive” throughout. For the same compound, the Potency entry in assay [6], in assay [7], in assay [8], in assay [9], in assay [15] and in assay [10] was “inactive” throughout. Also, the Potency entry in assay [11] is “inactive”.

With `COc1ccc2cc([C@H](C)C(=O)O)ccc2c1`, the Potency entry in assay [1], in assay [2], in assay [3], in [12], in [13] and in assay [8] was “inactive” in each case. Moreover, the Potency entry in assay [9] and in assay [11] was “inactive” each time.
